Measured values from PubChem BioAssay (NCI).
The panel holds about 83,000 compounds, 20% with a hit somewhere; the sample as a whole holds those more often.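 48-hour exposure, single concentration, 96-well plates; percent growth endpoint where 0 means no net growth. Active: below 10.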

Legend:
Test in all cases: NCI-60 one-dose screen, 48 h (100 = growth as untreated, 0 = no growth, -100 = all killed)
Details in all cases: 10 µM
NCI-H23 lung = system: NCI-H23 lung
NCI-H226 lung = system: NCI-H226 lung
NCI-H322M lung = system: NCI-H322M lung
HOP-62 NSCLC = system: HOP-62 NSCLC
NCI-H460 lung = system: NCI-H460 lung
NCI-H522 lung = system: NCI-H522 lung
A549/ATCC NSCLC = system: A549/ATCC NSCLC
786-0 renal = system: 786-0 renal
COLO 205 colon = system: COLO 205 colon
DU-145 prostate = system: DU-145 prostate
K-562 leukemia = system: K-562 leukemia
MALME-3M melanoma = system: MALME-3M melanoma
MDA-MB-231 breast = system: MDA-MB-231 breast
SF-268 CNS = system: SF-268 CNS
SF-295 CNS = system: SF-295 CNS
SF-539 CNS = system: SF-539 CNS
UACC-257 melanoma = system: UACC-257 melanoma
M14 melanoma = system: M14 melanoma
RXF 393 renal = system: RXF 393 renal

Measured: growth

CCCCC(=O)c1ccc(OC)cc1
inactive: NCI-H23 lung 99.7% | NCI-H226 lung 99.7% | NCI-H322M lung 111% | HOP-62 NSCLC 112% | NCI-H460 lung 104% | NCI-H522 lung 91.2% | A549/ATCC NSCLC 97.4% | 786-0 renal 96.2% | COLO 205 colon 118% | DU-145 prostate 104% | K-562 leukemia 105% | MALME-3M melanoma 94% | MDA-MB-231 breast 109% | SF-268 CNS 107% | SF-295 CNS 92% | SF-539 CNS 110% | UACC-257 melanoma 91.2% | M14 melanoma 99.4%

O=C(Cc1nc2ccc([N+](=O)[O-])cc2nc1CC(=O)c1cccnc1)c1cccnc1
inactive: NCI-H23 lung 52.7% | NCI-H226 lung 52.2% | NCI-H322M lung 51% | HOP-62 NSCLC 25.6% | NCI-H460 lung 48.1% | NCI-H522 lung 18.5% | A549/ATCC NSCLC 64.8% | 786-0 renal 15.8% | COLO 205 colon 121% | DU-145 prostate 76.5% | K-562 leukemia 70.7% | MALME-3M melanoma 68.5% | RXF 393 renal 20.1% | SF-268 CNS 47% | SF-295 CNS 54.5% | SF-539 CNS 30.1% | UACC-257 melanoma 78.6% | M14 melanoma 82.8%

CC(=O)c1c[nH]c2ccccc12
inactive: NCI-H23 lung 106% | NCI-H226 lung 97.5% | NCI-H322M lung 101% | HOP-62 NSCLC 95.8% | NCI-H460 lung 113% | NCI-H522 lung 92.9% | A549/ATCC NSCLC 103% | 786-0 renal 103% | DU-145 prostate 124% | K-562 leukemia 103% | MALME-3M melanoma 95.2% | MDA-MB-231 breast 114% | RXF 393 renal 104% | SF-268 CNS 113% | SF-295 CNS 100% | SF-539 CNS 105% | UACC-257 melanoma 104% | M14 melanoma 102%

COc1cc(CN)ccc1O
inactive: NCI-H23 lung 99.4% | NCI-H226 lung 99.8% | NCI-H322M lung 89.7% | HOP-62 NSCLC 98.3% | NCI-H460 lung 91.4% | NCI-H522 lung 88% | A549/ATCC NSCLC 98.6% | 786-0 renal 100% | DU-145 prostate 91.2% | K-562 leukemia 71.7% | MALME-3M melanoma 79.3% | MDA-MB-231 breast 86.9% | RXF 393 renal 95% | SF-268 CNS 100% | SF-539 CNS 94.9% | UACC-257 melanoma 94.1% | M14 melanoma 101%

C#CC(C)(O)c1ccc(Cl)cc1 (stereo not given)
inactive: NCI-H23 lung 92.4% | NCI-H226 lung 78.2% | NCI-H322M lung 99.9% | HOP-62 NSCLC 84.6% | NCI-H460 lung 104% | NCI-H522 lung 91.4% | A549/ATCC NSCLC 99.2% | 786-0 renal 95.5% | COLO 205 colon 103% | DU-145 prostate 112% | K-562 leukemia 91.3% | MALME-3M melanoma 125% | MDA-MB-231 breast 102% | SF-268 CNS 103% | SF-295 CNS 90.8% | SF-539 CNS 96.3% | UACC-257 melanoma 101% | M14 melanoma 98.8%

COc1ccc(C)cc1OC
inactive: NCI-H23 lung 96.4% | NCI-H226 lung 98.8% | NCI-H322M lung 88.8% | HOP-62 NSCLC 102% | NCI-H460 lung 107% | NCI-H522 lung 104% | A549/ATCC NSCLC 96.9% | 786-0 renal 105% | DU-145 prostate 99.6% | K-562 leukemia 92.9% | MALME-3M melanoma 97% | MDA-MB-231 breast 107% | RXF 393 renal 117% | SF-268 CNS 98.4% | SF-295 CNS 95.7% | SF-539 CNS 109% | UACC-257 melanoma 93.9% | M14 melanoma 115%

Cc1ccncc1C(N)=O
inactive: NCI-H23 lung 119% | NCI-H226 lung 95.4% | NCI-H322M lung 104% | HOP-62 NSCLC 98.6% | NCI-H460 lung 101% | NCI-H522 lung 101% | A549/ATCC NSCLC 108% | 786-0 renal 106% | COLO 205 colon 124% | DU-145 prostate 106% | K-562 leukemia 101% | MALME-3M melanoma 106% | MDA-MB-231 breast 116% | SF-268 CNS 98.2% | SF-295 CNS 120% | SF-539 CNS 95.7% | UACC-257 melanoma 110% | M14 melanoma 103%

O=C(Cc1ccccc1)Cc1ccccc1
inactive: NCI-H23 lung 103% | NCI-H226 lung 100% | NCI-H322M lung 104% | HOP-62 NSCLC 110% | NCI-H460 lung 102% | NCI-H522 lung 97% | A549/ATCC NSCLC 96% | 786-0 renal 95.2% | COLO 205 colon 110% | DU-145 prostate 113% | K-562 leukemia 110% | MALME-3M melanoma 115% | MDA-MB-231 breast 109% | SF-268 CNS 103% | SF-295 CNS 108% | SF-539 CNS 101% | UACC-257 melanoma 93.1% | M14 melanoma 102%

O=C(O)CCCCNC(=O)c1ccccc1
inactive: NCI-H23 lung 91% | NCI-H226 lung 92.3% | NCI-H322M lung 106% | HOP-62 NSCLC 90.8% | NCI-H460 lung 106% | NCI-H522 lung 89.4% | A549/ATCC NSCLC 98.4% | 786-0 renal 97.5% | DU-145 prostate 110% | K-562 leukemia 89.3% | MALME-3M melanoma 110% | MDA-MB-231 breast 99.1% | SF-268 CNS 102% | SF-295 CNS 95.1% | SF-539 CNS 99.8% | UACC-257 melanoma 107% | M14 melanoma 98.8%
